High-throughput results deposited in PubChem BioAssay by National Center for Advancing Translational Sciences (NCATS).
The full list was thinned out, with hits kept by preference.
IL1B secr inh – blocks inflammasome-driven IL-1 beta release; THP-1 LPS/ATP IL-1B secretion, AlphaLISA, 16 h; stronger effect = lower value; activity change, % at 57.5 µM; 360,000 compounds, 4.7% hits; AID 743279; in the data active means activity change below about -50%; inconclusive means mostly about -30% to -49%
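Secreted IL-1B measured by AlphaLISA bead assay after 16 h compound exposure of THP-1 cells; compounds (final up to 57.5 uM) added 1 h before LPS (250 ng/mL) and ATP (1.25 mM) stimulation; lower signal means less secretion.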
DT40 TDP1 no CPT – qHTS for Inhibitors of human tyrosyl-DNA phosphodiesterase 1 (TDP1): qHTS in cells in absence of CPT; Potency, µM (highest dose often 46.2 µM), for the others: at the top dose activity change, negative = growth inhibition, most hits filed as inhibitors; 420,000 compounds, 15% hits; AID 686978, 2013; DT40 Tdp1-/- hTDP1 cells, no CPT, ATP luminescence, 48 h; further: potency means the concentration at half of the fitted maximal effect; nearly all actives have a fitted effect of over 55% in size
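Luminescent ATP content (CellTiter-Glo) served as the growth readout. Knockout chicken DT40 cells expressing human TDP1 were exposed to compounds without camptothecin for a minimum 48 hr at 37 °C.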
HT1080-NT tox – kills 2HG-producing HT-1080-NT fibrosarcoma cells. HT-1080-NT fibrosarcoma viability, CellTiter-Glo ATP luminescence, 48 h. 360,000 compounds, 1.6% hits. Potency, µM (series often up to 46.1 µM), for inactives: top-dose activity, negative = less viability, hits mostly cytotoxic;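 further: NT is the 2HG producing partner of a matched IDH1 knockdown line; potency means the concentration at half of the fitted maximal effect; 0% = DMSO-treated cells and -100% = media-only wells without cells; nearly all actives have a fitted effect of over 55% in size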
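A 48-hour cytotoxicity screen used HT-1080-NT cells plated 2 hours before compound delivery. ATP-based CellTiter-Glo luminescence measured viability, normalized to DMSO and no-cell controls.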
HT1080 IDH1KD tx – HT-1080 IDH1 knockdown cell toxicity (counter line); HT-1080 IDH1 knockdown viability, ATP luminescence, 48 h; Potency, µM (highest dose often 46.1 µM), for inactives: at the highest dose activity, negative = toxicity, most hits filed as cytotoxic; 360,000 compounds, 2% hits; AID 686971;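 further: potency means the concentration at half of the fitted maximal effect; 0% = DMSO wells and -100% = cell-free medium wells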
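In this qHTS, HT-1080 cells depleted of IDH1 are exposed for 48 h at 37 °C to compound titrations. Toxicity is scored from CellTiter-Glo luminescence, with DMSO as full viability and medium alone as none.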
TDP1 cell CPT – growth inhibition of DT40 Tdp1-/-;hTDP1 cells with camptothecin (screen for TDP1 inhibitors). chicken DT40 Tdp1-/-;hTDP1 cells + 20 nM CPT, ATP luminescence, 48 h. AID 686979. Potency, µM (series often up to 46.2 µM), inactives show at the top dose activity change, negative = growth inhibition, hits mostly inhibitors. 420,000 compounds, 12% hits; further: potency means the concentration at half of the fitted maximal effect; nearly all actives have a fitted effect of over 55% in size
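Chicken DT40 Tdp1-/- cells complemented with human TDP1, 400 cells/well, exposed to compounds plus 20 nM camptothecin for at least 48 h at 37 C; viability read as ATP content by CellTiter-Glo luminescence.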
12-LOX inh – ALOX12 (human) lipoxygenase inhibition; P18054; purified 12hLO, xylenol orange hydroperoxide absorbance; Potency, µM (doses to about 108 µM), for inactives: at the highest dose activity change, negative = inhibition, usual class: inhibitors; 580,000 compounds, 1.1% hits; AID 1671190; further: potency means the concentration at half of the fitted maximal effect
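Purified human 12hLO at 150 nM in 25 mM Hepes, 0.01% Triton X-100, pH 7.0, preincubated 15 min at room temperature with compound. Reaction started with 40 uM arachidonic acid, 30 min at room temperature. Hydroperoxide measured by Fe-xylenol orange, 573/405 nm absorbance ratio.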
* = called active by the depositor; ? = inconclusive; . = no result given; [ ] = another dose, or the depositor's remark. Unless noted, the call rests on the fitted dose curve; in most records, active means well fitted curve in the direction sought with a large enough effect; inconclusive means small, poorly fitted or top-dose-only effect, or another doubt; inactive means no such curve, though single readings can be large; an effect the other way counts as inactive or inconclusive. Unless noted, on the % scale 0 is the no-effect control and ±100 the full control effect.

SMILES	IL1B secr inh	DT40 TDP1 no CPT	HT1080-NT tox	HT1080 IDH1KD tx	TDP1 cell CPT	12-LOX inh
O=C(NCCC1=CCCCC1)c1ccc2c(c1)N(Cc1ccccc1)C(=O)CS2	?	21µM*	?	-24%	?	23%
COc1ccc2c(-c3cc4ccc(OCc5ccc(F)cc5)cc4oc3=O)cc(=O)oc2c1	-9	12µM*	18%	5%	7.3µM*	-25%
Cn1cc(-c2nc(N3CCOCC3)cc3c2CN(c2ccccc2)C3=O)cn1	.	.	.	.	.	6%[176 µM]
CN(CC(=O)Nc1ccc(Cl)c(Cl)c1)CC(=O)Nc1ccc2c(c1)OCO2	-57*	4%	-19%	-14%	?	322%
C/C(=N\Nc1cc(N2CCCCC2)nc(C)n1)c1ccc(Br)cc1	-51*	5.8µM*	?	?	13µM*	?
CN(c1ccccc1)S(=O)(=O)c1ccc(C(=O)Nc2nnc(-c3ccco3)o2)cc1	22	21µM*	-15%	?	15µM*	?
Cc1nc2nc(SCC(=O)NCCCN3CCCCC3)nn2c(C)c1Cc1ccccc1	-13	3%	2%	-1%	1%	-10%
CCc1nc(CN(C)C(=O)C2C3C(=O)N(c4ccc(F)cc4)C[C@@]34C=C[C@@H]2O4)no1 (stereo partly specified)	.	.	.	.	.	17%
CCOc1ccccc1NC(=O)Cn1cnc2onc(-c3ccc(F)cc3)c2c1=O	.	?	.	.	?	-15%
Cc1cccc(-c2cn[nH]c2C2CCN(C(=O)c3ccc4nccnc4c3)CC2)c1	.	.	.	.	.	-16%
C=C1C/C(C)=C/CCc2cc(OS(=O)(=O)C(F)(F)F)ccc2-c2ccc(OC)c(OC)c21	.	.	.	.	.	-34%
COc1cc(-c2onc(C)c2C(=O)NCCC(c2ccccc2)c2ccccc2)cc(OC)c1OC	.	.	.	.	.	-10%
Cc1ccc(C(=O)Nc2ccccc2C(C)(C)C)cc1F	.	.	.	.	.	-6%
CC(C)(C)NC(=O)N1CCCCCCNC(=O)[C@@H]2C[C@@H](C(=O)N3CCN(c4ccccn4)CC3)C[C@@H]21	.	.	.	.	.	51%
COCCN(Cc1cc2ccc(C)c(C)c2nc1Cl)C(=O)N1CCOCC1	?	?	0%	21%	?	-26%
COCCN1CCC(N2CCN(S(=O)(=O)c3ccc(C)c(Cl)c3)CC2)C1=O (stereo unspecified)	.	.	.	.	.	61%
Cc1ccc(C)c2c(N)c3c(nc12)CCCC3	.	.	.	.	.	41%
CC(=O)Nc1cccc(NC(=O)CSc2ccc(-c3sc(-c4ccccc4)nc3C)nn2)c1	.	5.8µM*	.	.	9.2µM*	-14%
O=C(NCc1cccnc1)c1ccc(Cl)c(Cl)c1	17	14%	-3%	2%	23%	0%
O=C1C=C(Nc2cccc3cccnc23)c2ccccc2C1=O	-78*	7.3µM*	?	2.1µM*	5.8µM*	?
COCCC(=O)N1CC2CC(C1)[C@H]1CCCC(=O)N1C2 (stereo partly specified)	.	.	.	.	.	1%
CCOC(=O)C1=C(C)NC2=C(C(=O)CC(C)(C)C2)C1c1ccc(-c2ccccc2)cc1 (stereo unspecified)	.	.	.	.	.	20%[57.4 µM]
Fc1ccc(CN2C3=NCCN3c3ccccc32)cc1	-7	?	1%	-15%	-14%	469%
CCCn1cnc2c(Sc3c([N+](=O)[O-])ncn3C)nc(N)nc21	-54*	?	-4%	-8%	-26%	7%
COc1ccc(N2Cc3cccc(C(=O)Nc4ccc(Cl)cc4)c3C2=O)cc1	.	21µM*	.	.	8.2µM*	?
Cc1ccc(C)c(N2CCN(CCCNC(=O)c3ccc4nc(CCc5ccccc5)oc4c3)CC2)c1	.	4.1µM*	.	.	3.7µM*	?
Cc1ccc(OCCC(=O)N2CCN(c3ccc(O)cc3)CC2)cc1	24	16µM*	?	7.3µM*	?	?
COc1ccc(OC)c(NC(=O)COC(=O)c2c3c(nc4ccccc24)CCCC3)c1	6	21µM*	?	?	23µM*	-17%
COc1ccc(C2CCc3cc4c(cc3C2=NO)OCO4)cc1OC (stereo unspecified)	-5	15µM*	-1%	-23%	?	-19%
COc1ccc(-c2nc(NC(=O)c3ccc(OCC(=O)Nc4ccc(F)cc4)c(OC)c3)sc2C)cc1	-1	18µM*	18µM*	16µM*	?	-20%
